Measurements taken from PubChem BioAssay (EPA / NIEHS).
Inconclusive results are not listed. Activity calls are given as the source filed them. How the source made its calls, unless noted: active means hit-call score of the fitted dose curve at least 0.9, where 1 is the maximum; inactive means score below 0.9.

How the values were obtained:
[1] = CCTE_Harrill_HTTr_Viability_MCF7: CCTE's 6-hour Cell Viability Assessment for the High-Throughput Transcriptomics (HTTr) Platform, in MCF-7 cells cultured in DMEM + 10% fetal bovine serum, Harrill Lab (AID 2284010)
Outline: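 Membrane integrity was scored by high-content imaging of propidium iodide dye exclusion after a 6 h exposure across an eight-point dilution series. Data were fitted bidirectionally relative to DMSO as negative control and baseline.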

[2] = CCTE_Harrill_HTTr_Apoptosis_MCF7: CCTE's 6-hour Apoptosis Assessment for the High-Throughput Transcriptomics (HTTr) Platform, in MCF-7 cells cultured in DMEM + 10% fetal bovine serum, Harrill Lab (AID 2284011)
Outline: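 MCF-7 cells in DMEM + 10% FBS exposed 6 h to chemicals over an eight-point dilution series. Caspase-3/7 activation imaged by high-content CellEvent Green staining; fitted bidirectionally versus DMSO.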

[3] = UKN5_HCS_SBAD2_cell_viability: Viability Assessment in the University of Konstanz (UKN) Leist Lab Neurite Outgrowth Assay in human iPSC-derived immature Dorsal Root Ganglia Neurons (UKN5) (AID 2284056)
Outline: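 iPSC-derived immature peripheral neurons (SBAD2) seeded on Matrigel with CHIR99021, SU5402 and DAPT, dosed 1 h later for 24 h. Viability from Hoechst H-33342 and calcein-AM live staining, high-content imaging; bidirectional fit versus DMSO.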

[4] = UKN5_HCS_SBAD2_neurite_outgrowth: University of Konstanz (UKN) Leist Lab Neurite Outgrowth Assay in human iPSC-derived immature Dorsal Root Ganglia Neurons (UKN5) (AID 2284070); conditions: actives raise or lower the signal
Outline: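 Human iPSC-derived immature DRG neurons (SBAD2) on Matrigel with CHIR99021 (1.5 uM), SU5402 (5 uM), DAPT (5 uM); compounds added 1 h post-seeding for 24 h. Calcein-AM neurite area imaged; bidirectional fit vs DMSO.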

[5] = UKN2_HCS_IMR90_neural_migration: University of Konstanz (UKN) Leist Lab Neural Crest Cell Migration Assay in human induced IMR90 Pluripotent Stem Cells (UKN2) (AID 2284204); conditions: actives raise or lower the signal
Outline: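 iPSC-derived IMR90 neural crest cells seeded around stoppers on PLO/laminin/fibronectin; migration started in N2-S medium with EGF/FGF, compounds added after 24 h for 24 h. Migration into cell-free area imaged after calcein-AM/Hoechst staining; bidirectional fit versus DMSO.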

[6] = IUF_NPC1b_proliferation_BrdU_72hr: Leibniz Research Institute for Environmental Medicine (IUF) 72-hour Neural Progenitor Cell Bromodeoxyuridine (BrdU) Proliferation Assay (NPC1b) (AID 2284207)
Outline: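 BrdU luminescence ELISA quantified DNA synthesis over the last 16 h of a 72 h exposure, fitted against DMSO. Primary hNPC spheres from gestational week 16-19 cortex grown with EGF/FGF at 37C, pH 7.2-7.6.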

[7] = IUF_NPC1a_proliferation_area_72hr: Leibniz Research Institute for Environmental Medicine (IUF) 72-hour Neural Progenitor Cell Proliferation Area Assay (NPC1a) (AID 2284208)
Outline: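 Single 0.25–0.35 mm human fetal neural progenitor spheres in proliferation medium with EGF and FGF, exposed 72 h from plating without renewal at 37C, pH 7.2-7.6. Sphere area growth measured by automated phase-contrast imaging, relative to DMSO.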

[8] = IUF_NPC1_viability_72hr: Viability Assessment at 72 hours in the Leibniz Research Institute for Environmental Medicine (IUF) Neural Progenitor Cell Proliferation Assay (NPC1) (AID 2284209)
Outline: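 Human fetal-cortex neural progenitor spheres (0.25–0.35 mm, one per well) grown in EGF/FGF proliferation medium at 37C, pH 7.2-7.6, exposed 72 h without renewal; viability read as alamar blue resazurin-to-resorufin fluorescence relative to DMSO.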

[9] = UKN2_HCS_IMR90_cell_viability: Viability Assessment in the University of Konstanz (UKN) Leist Lab Neural Crest Cell Migration Assay in human induced IMR90 Pluripotent Stem Cells (UKN2) (AID 2284233);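 further: viability of neural crest cells differentiated from IMR90 iPSC measured by calcein-AM fluorescence imaging; cells exposed to compound for 24 h after a 24 h migration phase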
Outline: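 Neural crest cells derived from IMR90 iPSC migrate into a stopper-free zone for 24 h in EGF/FGF medium, then are exposed to compound for 24 h. Viability assessed by calcein-AM and Hoechst staining with high-content imaging, fitted bidirectionally versus DMSO.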

[10] = IUF_NPC2c_oligodendrocyte_migration_120hr: Leibniz Research Institute for Environmental Medicine (IUF) 120-hour Neural Progenitor Cell Migration Assay for Oligodendrocyte Migration (NPC2c) (AID 2284297);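 further: O4-positive oligodendrocyte migration distance divided by radial glia migration distance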
Outline: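 Human fetal neural progenitor spheres (0.3 mm) are plated on poly-D-lysine/laminin in N2 differentiation medium and exposed for 120 h, with half-medium renewal at day 3. Oligodendrocyte (O4+) migration distance comes from ICC imaging, normalised to radial glia migration.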

[11] = IUF_NPC2a_radial_glia_migration_120hr: Leibniz Research Institute for Environmental Medicine (IUF) 120-hour Neural Progenitor Cell Migration Assay for Radial Glia Migration (NPC2a) (AID 2284298)
Outline: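 Human fetal-cortex neural progenitor spheres (0.3 mm) plated on poly-D-lysine/laminin in N2 differentiation medium, exposed 120 h at 37C with half-medium renewal at day 3. Radial glia migration distance (um) measured from Hoechst-stained nuclei images; DMSO baseline.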

[12] = IUF_NPC2a_radial_glia_migration_72hr: Leibniz Research Institute for Environmental Medicine (IUF) 72-hour Neural Progenitor Cell Migration Assay for Radial Glia Migration (NPC2a) (AID 2284299)
Outline: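 Human fetal cortex (GW 16-19) neural progenitor spheres, 0.3 mm, plated on poly-D-lysine/laminin in N2 differentiation medium with compound from day 0. Radial glia migration distance (um, sphere core edge to migration edge) measured manually in four directions on 72 h brightfield images; well mean used.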

[13] = IUF_NPC2b_neuronal_migration_120hr: Leibniz Research Institute for Environmental Medicine (IUF) 120-hour Neural Progenitor Cell Migration Assay for Neuron Migration (NPC2b) (AID 2284300)
Outline: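 0.3 mm hNPC spheres on poly-D-lysine/laminin in N2 differentiation medium exposed 120 h, half-medium refresh day 3; 7 concentrations, DMSO max 0.1%. Neuron (TUBB3) distance from sphere core by ICC imaging, normalised to radial glia migration.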

[14] = IUF_NPC3_neuronal_differentiation_120hr: Leibniz Research Institute for Environmental Medicine (IUF) 120-hour Neuronal Differentiation Assay (NPC3) (AID 2284301)
Outline: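 Human fetal (GW 16-19) neural progenitor spheres (0.3 mm) plated on poly-D-lysine/laminin in N2 differentiation medium, exposed 120 h at 37C with half-medium renewal day 3; 7 concentrations. TUBB3+ cells as % of Hoechst nuclei, CNN-identified; DMSO baseline.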

[15] = IUF_NPC4_neurite_length_120hr: Leibniz Research Institute for Environmental Medicine (IUF) 120-hour Neuronal Morphology Assay for Neurite Length (NPC4) (AID 2284302)
Outline: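 Human fetal neural progenitor spheres (0.3 mm) plated on poly-D-lysine/laminin in N2 differentiation medium, exposed from day 0 for 120 h with half-medium refresh at day 3, 37C. Mean neurite length (um) of TUBB3-positive neurons from skeletonized immunostaining images; DMSO ≤0.1%.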

[16] = IUF_NPC5_oligodendrocyte_differentiation_120hr: Leibniz Research Institute for Environmental Medicine (IUF) 120-hour Oligodendrocyte Differentiation Assay (NPC5) (AID 2284304; active means hit-call score of the fitted dose curve at least 0.9, where 1 is the maximum;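 further: primary human fetal neural progenitor spheres plated to migrate and differentiate; share of O4-positive cells among Hoechst nuclei found by CNN image analysis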)
Outline: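 Human fetal neural progenitor spheres (0.3 mm) plated on poly-D-lysine/laminin in N2 differentiation medium and exposed for 120 h at 7 concentrations, with half-medium renewal at day 3. O4-positive cells identified by CNN, expressed as percent of Hoechst nuclei.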

[17] = IUF_NPC4_neurite_area_120hr: Leibniz Research Institute for Environmental Medicine (IUF) 120-hour Neuronal Morphology Assay for Neurite Area (NPC4) (AID 2284305; active means hit-call score of the fitted dose curve at least 0.9, where 1 is the maximum)
Outline: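 Human fetal neural progenitor spheres (0.3 mm) plated on poly-D-lysine/laminin in N2 differentiation medium, exposed 120 h (7 concentrations, DMSO ≤0.1%, half-medium refresh day 3). Fixed, TUBB3 immunostained; mean neurite area per neuron by Omnisphero skeletonization.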

[18] = IUF_NPC2-5_cytotoxicity_72hr: Cytotoxicity Assessment at 72 hours in the Leibniz Research Institute for Environmental Medicine (IUF) Neural Progenitor Cell Migration and Differentiation Assay for Cytotoxicity (NPC2-5) (AID 2284306; active means hit-call score of the fitted dose curve at least 0.9, where 1 is the maximum;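 further: LDH release into supernatant measured by resorufin fluorescence marking membrane damage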)
Outline: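 Human fetal primary neural progenitor spheres (0.3 mm) plated on poly-D-lysine/laminin in N2 differentiation medium, exposed from day 0 at 37C. LDH-dependent resazurin-to-resorufin fluorescence in supernatant at 72 h; 7 concentrations, DMSO at most 0.1%.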

[19] = IUF_NPC2-5_cytotoxicity_120hr: Cytotoxicity Assessment at 120 hours in the Leibniz Research Institute for Environmental Medicine (IUF) Neural Progenitor Cell Migration and Differentiation Assay (NPC2-5) (AID 2284307; active means hit-call score of the fitted dose curve at least 0.9, where 1 is the maximum)
Outline: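 Human fetal (GW 16-19) neural progenitor spheres (0.3 mm) plated on poly-D-lysine/laminin in N2 differentiation medium, exposed 120 h with half-medium renewal at day 3; 7 concentrations plus solvent control, DMSO ≤0.1%. LDH release in supernatant read by resorufin fluorescence.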

[20] = IUF_NPC2-5_cell_number_120hr: Cell Number Assessment at 120 hours in the Leibniz Research Institute for Environmental Medicine (IUF) Neural Progenitor Cell Migration and Differentiation Assay (NPC2-5) (AID 2284308);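 further: count of Hoechst-stained nuclei in migration zone around plated human neural progenitor spheres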
Outline: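 Human fetal neural progenitor spheres (0.3 mm) plated on poly-D-lysine/laminin in N2 differentiation medium, exposed five days across 7 concentrations with half-medium refresh at day 3. Hoechst-positive nuclei counted in migration area at 120 h, relative to DMSO.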

[21] = IUF_NPC2-5_viability_120hr: Viability Assessment at 120 hours in the Leibniz Research Institute for Environmental Medicine (IUF) Neural Progenitor Cell Migration and Differentiation Assay (NPC2-5) (AID 2284312)
Outline: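 Human fetal neural progenitor spheres (0.3 mm) plated on poly-D-lysine/laminin in N2 differentiation medium, exposed 120 h with half-medium refresh at day 3. Viability by alamar blue resazurin fluorescence; 7 concentrations, DMSO max 0.1%.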

[22] = IUF_NPC1_cytotoxicity_72hr: Cytotoxicity Assessment at 72 hours in the Leibniz Research Institute for Environmental Medicine (IUF) Neural Progenitor Cell Proliferation Assay (NPC1) (AID 2284332; active means hit-call score of the fitted dose curve at least 0.9, where 1 is the maximum;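 further: rising LDH signal means more cytotoxicity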)
Outline: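 Single human fetal cortex neural progenitor spheres (GW 16-19, 0.25-0.35 mm) in EGF/FGF proliferation medium were exposed to compound for 72 h at 37C without renewal. Medium LDH release was read as resorufin fluorescence and fitted as gain-of-signal.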

Measured: AC50

[O-][Cl+3]([O-])([O-])O
active: [6] 171 nM
inactive: all other assays above
